{"source": "PubChem BioAssay (NCATS)", "note": "Inconclusive results are not listed. Calls of active or inactive are those of the source. The call rests on the fitted dose curve; in most records, active means well fitted cell-killing curve with a large enough effect; inconclusive means small, poorly fitted or top-dose-only effect; inactive means flat fitted curve, though single readings scatter."}
{"experiment": "qHTS of pediatric cancer cell lines to identify multiple opportunities for drug repurposing: Primary screen for DAOY cells (AID 1347090); further: nearly all actives have a fitted effect of over 55% in size", "settings": "DAOY medulloblastoma viability, CellTiter-Glo luminescence, 48 h; series mostly up to 46 µM", "source_text": "Drug repurposing or repositioning has been offered as a strategy for drug development in oncology programs. This approach has special potential for childhood cancers and other rare or orphan diseases, where the expected return on new drug development has been a disincentive to pharmaceuticals.\nIn this project we exploit the poly-pharmacology of drugs to discover new indications via phenotypic screening of a panel of 19 well-characterized cell lines derived from solid tumors seen in children and adolescents. The goal is to identify approved drugs with previously unrecognized anticancer properties that has the potential to reveal new mechanisms and biological processes involved in carcinogenesis or drug resistance. We employed a titration-based paradigm (quantitative high-throughput screening or qHTS), where all compounds were tested at multiple concentrations for their effect on cell viability. Concentration-response curves (CRCs) were derived directly from the primary screen, and both potency and efficacy values were used to identify compounds with robust bioactivity profiles. We screened the NIH Chemical Genomics Center (NCGC) Pharmaceutical Collection (NPC) and Mechanism Interrogation Plate (MIPE) small molecule collections of approved and investigational compounds against these cell lines; and measured metabolically active cells after 48 hours of compound treatment as a proxy for cell viability.\nAssay Submitter: Nathalia J. Martinez, National Center for Advancing Translational Sciences, National Institutes of Health, Rockville, MD, USA; email: natalia.martinez@nih.gov\n[1] Shen, M et al. Quantitative high-throughput phenotypic screening of pediatric cancer cell lines identifies multiple opportunities for drug repurposing. Oncotarget 2017 Dec 19;9(4):4758-4772. PMID 29435139.\nThe cells were obtained from University of North Carolina (UNC), Pediatric Preclinical Testing Program (PPT), and Coriell Institute (CI).\nqHTS cell viability assay:\nCells were assayed in growth media at a density of 500-1,000 cells/well. Five microliters of cells were dispensed into 1,536-well, white, solid-bottom, TC-treated plates (Greiner Bio One) using a multidrop dispenser and incubated at 37 degrees C, 5% CO2, under a humidified atmosphere for 5 hours. Twenty-three nanoliters of compounds and controls (neutral control DMSO or positive control bortezomib at final concentration of 2.3 µM) were subsequently transferred by Kalypsys pintool. For primary screens, the MIPE collection was tested at 11-point dilutions (final concentrations range from 0.78 nM to 46 µM) and the NPC collection at 8-point dilutions (final concentrations range from 0.59 nM to 46 µM). Compounds tested in follow-up screens were assayed at 11-point dilutions. Cells were incubated for 48 hours, followed by addition of 3 uL of CellTiter-Glo (Promega). After a 15 min incubation at room temperature, samples were analyzed for luminescence intensity using a ViewLux High-throughput CCD imager equipped with clear filters."}
{"smiles": "O=c1[nH]cnc2nc[nH]c12", "outcome": "inactive"}
{"smiles": "Cn1c([N+](=O)[O-])cnc1COC(N)=O", "outcome": "inactive"}
{"smiles": "NS(=O)(=O)c1cc(C2(O)NC(=O)c3ccccc32)ccc1Cl", "note": "(stereo not given)", "outcome": "inactive"}
{"smiles": "CC(C)NC[C@@H](O)COc1ccc(CC(N)=O)cc1", "outcome": "inactive"}
{"smiles": "CC[N+](C)(CC)CCOC(=O)C1c2ccccc2Oc2ccccc21", "outcome": "inactive"}
{"smiles": "CCCCCOC(=O)Nc1nc(=O)n([C@@H]2O[C@H](C)[C@@H](O)[C@H]2O)cc1F", "outcome": "inactive"}
{"smiles": "COc1cc(C(=O)NCCCCCC(=O)O)cc(OC)c1OC", "outcome": "inactive"}
{"smiles": "Cc1onc(-c2ccccc2)c1-c1ccc(S(N)(=O)=O)cc1", "outcome": "inactive"}
{"smiles": "Cn1cc(C(=O)[C@@H]2CCc3nc[nH]c3C2)c2ccccc21", "outcome": "inactive"}
{"smiles": "CC1CCN(CCCC(=O)c2ccc(F)cc2)CC1", "outcome": "inactive"}
{"smiles": "C=CCNC(N)=S", "outcome": "inactive"}
{"smiles": "C/C(=C(\\CCO)SS/C(CCO)=C(\\C)N(C=O)Cc1cnc(C)nc1N)N(C=O)Cc1cnc(C)nc1N", "outcome": "inactive"}
{"smiles": "COc1nccnc1NS(=O)(=O)c1ccc(N)cc1", "outcome": "inactive"}
{"smiles": "CN1CC(=O)NC1=N", "outcome": "inactive"}
{"smiles": "CCS(=O)(=O)CCn1c([N+](=O)[O-])cnc1C", "outcome": "inactive"}
{"smiles": "O=c1[nH]c2cc(C(F)(F)F)c(N3CCOCC3)cc2n(CP(=O)(O)O)c1=O", "outcome": "inactive"}
{"smiles": "COC(=O)c1ccc(O)cc1", "outcome": "inactive"}
{"smiles": "CC(=O)N[C@@H](Cc1ccc(O)cc1)C(=O)O", "outcome": "inactive"}
{"smiles": "NNC(=O)CP(=O)(c1ccccc1)c1ccccc1", "outcome": "inactive"}
{"smiles": "C/C=C1\\[C@H]2C=C(C)C[C@]1(N)c1ccc(=O)[nH]c1C2", "outcome": "inactive"}
{"smiles": "O=C1c2ccccc2C(=O)C1c1ccc(Br)cc1", "outcome": "inactive"}
{"smiles": "Cc1cccc(C(=O)O)c1O", "outcome": "inactive"}
{"smiles": "CCOC(=O)[C@H](CCc1ccccc1)N[C@@H](C)C(=O)N1Cc2cc(OC)c(OC)cc2C[C@H]1C(=O)O", "outcome": "inactive"}
{"smiles": "CC(=O)N[C@H]1[C@H]([C@H](O)[C@H](O)CO)OC(C(=O)O)=C[C@@H]1N=C(N)N", "outcome": "inactive"}
{"smiles": "NS(=O)(=O)c1ccc(C(=O)O)cc1", "outcome": "inactive"}
{"smiles": "CCN(CC)C(=O)c1cccc(C)c1", "outcome": "inactive"}
{"smiles": "CC(N)CCCC(C)(C)O", "note": "(stereo not given)", "outcome": "inactive"}
{"smiles": "O=C(O)c1cc(=O)c2ccccc2o1", "outcome": "inactive"}
{"smiles": "CC(=O)OCC(COC(C)=O)OC(C)=O", "outcome": "inactive"}
{"smiles": "C[N+](C)(C)CC(O)CC(=O)[O-]", "note": "(stereo not given)", "outcome": "inactive"}
{"smiles": "Cc1cc(NC(=O)C2=C(O)c3ccccc3S(=O)(=O)N2C)no1", "outcome": "inactive"}
{"smiles": "CC(=O)Oc1cccc(C)c1", "outcome": "inactive"}
{"smiles": "O=C(O)/C=C/c1ccc(Cn2ccnc2)cc1", "outcome": "inactive"}
{"smiles": "COc1ccc2cc(CCC(C)=O)ccc2c1", "outcome": "inactive"}
{"smiles": "O=c1[nH]c(=O)c2ccccc2o1", "outcome": "inactive"}
{"smiles": "Cc1ncc(CO)c(CN)c1O", "outcome": "inactive"}
{"smiles": "CCCC(O)C(CC)CO", "note": "(stereo not given)", "outcome": "inactive"}
{"smiles": "CCCCCCCC(=O)OCC(COC(=O)CCCCCCC)OC(=O)CCCCCCC", "outcome": "inactive"}
{"smiles": "Nc1ncnc2c1ncn2[C@@H]1O[C@H](COP(=O)(O)O)[C@@H](O)[C@H]1O", "outcome": "inactive"}
{"smiles": "CC(C)=CCC/C(C)=C/CO", "outcome": "inactive"}
